LYPLA1 counter: LYPLA1 inhibitors, primary screen, counter-screen for PME1 inhibitor project, biochemical, fluorescence polarization, FP-Rh probe ABPP; 320,000 compounds, 0.16% hits; recombinant LYPLA1; inhibition, % at 5.9 µM; AID 2174, 2009; Acyl-protein thioesterase 1 (Homo sapiens), O75608;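 active = inhibition above the mean of all tested compounds plus 3 SD, set per campaign, cut at about 14% in these data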;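 note: inhibitors block serine hydrolase probe labeling of LYPLA1 so polarization falls; 0% = enzyme with DMSO and 100% = wells lacking LYPLA1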
LYPLA2 inh: LYPLA2 inhibitors, primary screen, counter-screen for PME1 inhibitor project, biochemical, fluorescence polarization, FP-Rh probe ABPP; Acyl-protein thioesterase 2 (Homo sapiens), O95372; recombinant LYPLA2; inhibition, % at 5.9 µM; 320,000 compounds, 0.38% hits; AID 2177, 2009;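 active = inhibition above the screen-wide mean plus 3 SD, limit set per campaign, cut at about 26% in these data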;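 note: 0% = LYPLA2 with DMSO and 100% = wells lacking LYPLA2 enzyme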
Target sequence (O95372 whole entry, looked up): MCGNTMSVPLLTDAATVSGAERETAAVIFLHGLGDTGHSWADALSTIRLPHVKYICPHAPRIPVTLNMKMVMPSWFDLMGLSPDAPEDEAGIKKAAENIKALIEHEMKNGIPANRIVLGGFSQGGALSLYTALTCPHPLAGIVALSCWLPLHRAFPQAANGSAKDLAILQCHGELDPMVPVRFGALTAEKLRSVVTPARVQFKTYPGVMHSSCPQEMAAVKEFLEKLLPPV
PME-1 inh: PME-1 inhibitors via competitive probe labeling, primary screen, biochemical, fluorescence polarization, FP-Rh probe, HTS; inhibition, % at 5.9 µM; recombinant PME-1; Protein phosphatase methylesterase 1 (Homo sapiens), Q9Y570; 320,000 compounds, 0.53% hits;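 active = inhibition above the campaign mean of all compounds plus 3 SD, cut at about 26% in these data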;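 note: competitive labeling of PME-1 active site by serine hydrolase directed probe; 0% = PME-1 with DMSO and 100% = wells lacking PME-1 enzyme; inhibitors block probe labeling so polarization falls and inhibition rises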
Target sequence (Q9Y570 whole entry, looked up): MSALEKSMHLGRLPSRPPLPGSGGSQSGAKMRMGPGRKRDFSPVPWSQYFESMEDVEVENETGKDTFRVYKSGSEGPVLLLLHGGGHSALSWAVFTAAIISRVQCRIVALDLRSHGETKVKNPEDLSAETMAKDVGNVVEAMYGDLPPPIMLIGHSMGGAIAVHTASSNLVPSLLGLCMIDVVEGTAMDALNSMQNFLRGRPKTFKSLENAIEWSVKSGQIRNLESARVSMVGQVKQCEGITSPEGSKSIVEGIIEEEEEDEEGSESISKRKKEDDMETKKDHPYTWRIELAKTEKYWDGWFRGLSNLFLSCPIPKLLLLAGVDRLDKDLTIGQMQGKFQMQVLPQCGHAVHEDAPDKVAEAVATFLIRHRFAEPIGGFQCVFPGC
Fam108B inh: mouse Fam108B serine hydrolase inhibitors, primary screen, counter-screen for RBBP9 inhibitor project, biochemical, fluorescence polarization; recombinant Fam108B, FP-Rh probe fluorescence polarization; inhibition, % at 9.51 µM; 300,000 compounds, 0.33% hits; AID 1947, 2009;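 active = inhibition above the screen mean inhibition plus 3 SD, computed separately per campaign, cut at about 18% in these data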;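 note: inhibitors lower polarization as less probe binds the enzyme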
PAD4 FP inh: human PAD4 inhibitors, primary screen, biochemical, fluorescence polarization, 1536-well format; inhibition, % at 6.36 µM; AID 485272, 2010; recombinant PAD4, RCA probe fluorescence polarization; Protein-arginine deiminase type-4 (Homo sapiens), Q9UM07; 330,000 compounds, 0.41% hits;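 active = percent inhibition above a cutoff equal to the mean of all tested compounds plus 3 SD, cut at about 15% in these data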;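 note: 0% = PAD4 with RCA probe and DMSO and 100% = probe without PAD4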
GSTO1 inh: inhibitors of recombinant GSTO1, primary screen, counter-screen for RBBP9 inhibitor project, biochemical, fluorescence polarization; activity-based probe fluorescence polarization; inhibition, % at 5.96 µM; 300,000 compounds, 1.1% hits;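 active = inhibition above the campaign mean inhibition plus 3 SD, cut at about 35% in these data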;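 note: 0% = GSTO1-1 with DMSO and 100% = wells lacking GSTO1-1 enzyme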
LYPLA2 confirm: LYPLA2 inhibitors, retest, confirmation, counter-screen for PME1 inhibitor project, biochemical, fluorescence polarization, FP-Rh probe ABPP; shares compounds with LYPLA2 inh; recombinant LYPLA2; inhibition, % at 5.9 µM; 1,100 compounds, 72% hits;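 active = mean inhibition across replicates above the hit cutoff set in the primary screen, cut at about 26% in these data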;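 note: blocked labeling of the enzyme by serine hydrolase FP-Rh probe lowers polarization; 0% = enzyme with DMSO and 100% = wells lacking LYPLA2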
LYPLA2 ABPP: LYPLA2 inhibitors in proteome, late-stage follow-up, gel-based competitive ABPP, fluorescence, assay provider. shares compounds with LYPLA2 inh. rhLYPLA2 in mouse brain proteome, gel ABPP FP-Rh. inhibition, % at 20 µM. 150 compounds, 30% hits;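 active = inhibition of LYPLA2 enzyme probe labeling above about 50%, limit read from the data; inactive = inhibition below that limit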;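 note: loss of FP-Rh probe labeling of the LYPLA2 gel band measured as band density; 0% = DMSO only control band and 100% = blank gel background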
An asterisk follows results filed as active; / = no result shown. A selection: hits, their analogues and other compounds. The true share with any hit is near 1.8%.

SMILES | LYPLA1 counter | LYPLA2 inh | PME-1 inh | Fam108B inh | PAD4 FP inh | GSTO1 inh | LYPLA2 confirm | others
COc1ccccc1OCC(=O)NNc1c2ccccc2nc2ccccc12 | -2 | 5 | 10 | 3 | 2 | 9 | /
NC(=O)CC(NC(=O)c1ccccc1)c1ccc(N2CCN(c3ccc(F)cc3)CC2)c([N+](=O)[O-])c1 (stereo not given) | -4 | 27* | -1 | -8 | -4 | 5 | 33*
Cc1ncoc1C(=O)N1CCCC(N2CCN(c3cccc(C(F)(F)F)c3)CC2)C1 (stereo not given) | 4 | 63* | 2 | -2 | 3 | 2 | 69* | LYPLA2 ABPP=46
Nc1cccc(Oc2ccc([N+](=O)[O-])cc2)c1 | 3 | 32* | -5 | -7 | 2 | 0 | 35*
O=C(CNc1ccc(Br)cc1)Nc1cccc(S(=O)(=O)N2CCCC2)c1 | -4 | -6 | 9 | / | -4 | / | /
O=c1c2ccccc2ncn1CCCSc1ccc(Cl)cc1 | -1 | 34* | 4 | 1 | -3 | 1 | 29*
O=C(Nc1ccc(N2CCN(C(=O)c3ccco3)CC2)cc1)c1ccc([N+](=O)[O-])cc1Cl | 3 | 40* | 3 | 4 | 1 | 3 | 38*
COc1ccc(C(=O)ON=C2CCCc3nonc32)cc1 | / | / | / | / | / | / | / | LYPLA2 ABPP=6
CCc1ccc(C(=O)Cn2cnc3cc([N+](=O)[O-])ccc3c2=O)cc1 | -1 | 46* | -1 | 3 | -7 | -9 | 37*
COCCNC(=S)N1CCN(c2ccc(Cl)cc2)CC1 | 0 | 1 | 0 | 2 | 4 | 0 | /
Cc1ccc(C(=O)Nc2ccc(N3CCN(C(=O)c4cccs4)CC3)cc2)c(Cl)c1 | 5 | 47* | -2 | 3 | 0 | -9 | 46*
Nc1nc(CSc2nc3ccccc3s2)nc(Nc2ccccc2)n1 | -16 | -19 | -57 | -14 | 6 | -7 | /
COc1ccc2c(c1)C(=O)[C@@H](O)[C@H](c1ccc(OC)c(Br)c1)O2 | 2 | 70* | 1 | -5 | 2 | 4 | 70* | LYPLA2 ABPP=63*
CC(c1ccco1)N(C(=O)c1cccc(S(=O)(=O)N(C)C)c1)c1ccccn1 (stereo not given) | -3 | -1 | 8 | 1 | -4 | 6 | /
C=CCNC(=O)NC(=O)COC(=O)CC(NC(N)=O)c1ccc(Cl)cc1 (stereo not given) | 0 | 4 | 1 | 2 | -9 | 8 | /
CCOC(=O)C1CCN(Cc2cc(=O)oc3cc(C)ccc23)CC1 | 1 | 3 | -6 | 3 | 2 | 0 | /
Cc1ncc([N+](=O)[O-])n1CC(=O)Nc1ccc(F)c(F)c1 | 1 | 67* | -6 | 2 | -6 | 0 | 60* | LYPLA2 ABPP=44
O=c1cc(Cl)c(-c2ccccc2)nn1Cc1ccc(Cl)cc1 | 0 | 26* | 4 | -7 | -4 | -4 | 35*
CCCCCC(=O)Nc1ccc(S(=O)(=O)Nc2nccc(C)n2)cc1 | -2 | 1 | 2 | 7 | -4 | 1 | /
Cc1cc2c(NC(=O)Nc3ccc(F)cc3)cccc2nn1 | -9 | 44* | 1 | -4 | -8 | -1 | 54* | LYPLA2 ABPP=43
Cc1nc(S/C(C(=O)O)=C2/C(=O)Nc3ccccc32)n[nH]1 | 0 | 3 | 10 | 0 | -2 | 12 | /
C=C1/C=C(\C)[C@](C)(O)C[C@H](O)CC(=O)[C@H](O)[C@@H](O)[C@H](C)C[C@H](C)OC(=O)/C(C)=C/CC/C=C/[C@@H]2O[C@H]2C[C@H](C)C1 | / | / | / | / | 1 | / | /
COc1ccc(OCC(=O)Nc2ccc(NC(=O)c3ccccc3Cl)c(OC)c2)cc1 | -1 | 36* | -8 | 5 | 6 | -2 | 34*
O=[N+]([O-])c1cccc2ccc(/C=C/c3ccc(Cl)cc3)nc12 | -2 | -2 | -6 | 3 | 2 | -7 | /
O=C(O)CC1(CC(=O)Nc2ccccc2C(=O)c2ccccc2)CCCC1 | -1 | 7 | -3 | 2 | 1 | -8 | /
SMILES | LYPLA1 counter | LYPLA2 inh | PME-1 inh | Fam108B inh | PAD4 FP inh | GSTO1 inh | LYPLA2 confirm | others
COc1ccc2cc3cc(C(=O)N4CCN(c5ccccn5)CC4)oc3nc2c1 | 1 | 9 | 3 | 2 | -5 | 2 | /
N#Cc1ccc(OCC(=O)N2CCN(c3ccc(C(F)(F)F)cn3)CC2)cc1 | 4 | 64* | 4 | / | -9 | / | 32*
CCCCCC(=O)OC(CN1CCCCC1)CN1CCCC1=O (stereo not given) | -1 | 2 | 0 | 3 | -1 | -4 | /
O=C(CC1SC(N2CCCCC2)=NC1=O)Nc1ccc(C(=O)NCCc2ccc(F)cc2)cc1 (stereo not given) | 2 | 49* | 5 | / | 0 | / | 39*
C=CCn1c(SCC(=O)O)nc2sc(CC)cc2c1=O | 1 | -5 | -2 | -3 | -2 | -2 | /
O=C(Nc1cc(Cl)ccc1N1CCOCC1)c1cnccn1 | -2 | 1 | -13 | 2 | 0 | 5 | /
CCOc1ccc(Br)cc1CN(CC)CC | 2 | 5 | 4 | 1 | 4 | -1 | /
CC1CN(C(=O)CCC(=O)N2CCN(c3cccc(C(F)(F)F)c3)CC2)c2ccccc2O1 (stereo not given) | 12 | 59* | 6 | 4 | 1 | -3 | 59* | LYPLA2 ABPP=44
COc1ccc(N2CCN(C(=O)C3CCN(S(=O)(=O)c4ccc(F)cc4)CC3)CC2)cc1 | 1 | 42* | 42* | -5 | -1 | 0 | 45*
O=C(NNC(=O)C(c1ccccc1)c1ccccc1)c1ccccn1 | 2 | -1 | 8 | -2 | 2 | 14 | /
COc1ccc(S(=O)(=O)N2CCC(C(=O)NCC3CCCO3)CC2)cc1C (stereo not given) | -1 | 4 | 3 | 0 | 4 | 3 | /
NC(=O)c1ccc(Oc2cccc3cccnc23)c([N+](=O)[O-])c1 | 0 | 10 | 4 | 4 | 0 | 7 | /
O=Cc1ccc(OCCOc2ccc([N+](=O)[O-])cc2)cc1 | 5 | 37* | -1 | 0 | -1 | 2 | 23

Screening data from PubChem.
